Records with an inconclusive call do not appear. The source made the active and inactive calls. Calls come from the whole dose curve; as a rule, active = well fitted inhibition curve with a large enough effect; inconclusive = small, poorly fitted or top-dose-only effect; inactive = flat fitted curve, though single readings scatter. Peptide text beside a SMILES is read from it.
test system: ATS189; assay: qHTS profiling for inhibitors of Plasmodium falciparum proliferation (AID 504749); note: nearly all actives have a fitted effect of over 60% in size;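 for activity, negative = inhibition: 0% = DMSO vehicle and full inhibition = artemisinin control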; conditions: P. falciparum in erythrocytes, SYBR Green DNA, 72 h; series mostly up to 12.8 µM; activity, negative = inhibition: at the top concentration
In short: (§1)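 Infected RBCs, 0.3% parasitemia/2.5% Hct final; cpd 72 h, 37 C, 5% CO2; lysis buffer with saponin/triton/SYBR Green I, o/n RT dark; FI 485/535; norm. to artemisinin (0.29 uM) and DMSO.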
Potency is the fitted concentration of half-maximal effect.

Row | SMILES | activity, negative = inhibition | Potency
1 | C[C@]12C=CC(=O)C=C1CCC1C2C(O)C[C@]2(C)C1CC[C@]2(O)C(=O)CO (stereo partly specified) | 4.7% [at 28.7 µM] (inactive) | 
2 | CC1(C)S[C@H]2C(NC(=O)[C@@H](N)c3ccc(O)cc3)C(=O)N2[C@@H]1C(=O)O (stereo partly specified) | 2.86% [at 28.7 µM] (inactive) | 
3 | CC(C)=CCC[C@](C)(O)C1CC=C(C)CC1 (stereo partly specified) | 5.41% [at 28.7 µM] (inactive) | 
4 | CO[C@]12C(COC(N)=O)C3=C(C(=O)C(C)=C(N)C3=O)N1CC1NC12 (stereo partly specified) |  | 1.26 µM (active)
5 | C[C@]1(c2ccccc2)OC(C(=O)O)=CC1=O | 15.8% [at 28.7 µM] (inactive) | 
6 | CC(=O)N[C@H](CC(C)C)C(=O)O | 8.96% [at 28.7 µM] (inactive) | 
7 | COc1ccc2cc(C(C)CO)ccc2c1 (stereo unspecified) | 6.95% [at 28.7 µM] (inactive) | 
8 | COC1C=CO[C@@]2(C)Oc3c(C)c(O)c4c(O)c(c(C=NN5CCN(C)CC5)c(O)c4c3C2=O)NC(=O)/C(C)=C\C=CC(C)C(O)[C@@H](C)C(O)C(C)[C@H](OC(C)=O)C1C (stereo partly specified) |  | 1.58 µM (active)
9 | CC1CCC(C(C)C)C(=O)C1 (stereo unspecified) | 7.69% [at 28.7 µM] (inactive) | 
10 | CNC1CC(N)[C@H](O)[C@@H](O[C@@H]2OC(CO)C3OC4(OC(C(N)CO)C(O)C(O)C4O)O[C@@H]3[C@H]2O)C1O (stereo partly specified) | 8.85% [at 28.7 µM] (inactive) | 
11 | CCCC(=O)O[C@]1(C(=O)CO)CCC2[C@@H]3CCC4=CC(=O)CC[C@]4(C)C3C(O)C[C@]21C (stereo partly specified) | 5.82% [at 28.7 µM] (inactive) | 
12 | CC(=O)[C@]1(O)CCC2C3C=C(Cl)C4=CC(=O)C5CC5[C@@]4(C)C3CC[C@]21C (stereo partly specified) | 10% [at 28.7 µM] (inactive) | 
13 | CC(=O)N[C@@H]1C(O)OC(CO)C(O)C1O (stereo partly specified) | 5.53% [at 28.7 µM] (inactive) | 
14 | C/C1=C2N=C(/C=C3N=C(/C(C)=C4\[N-]C(C)(C5N=C1C(C)(CCC(=O)NCC(C)OP(=O)([O-])O[C@H]1C(O)C(n6cnc7cc(C)c(C)cc76)O[C@@H]1CO)C5CC(N)=O)C(C)(CC(N)=O)C4CCC(N)=O)C(C)(CC(N)=O)C\3CCC(N)=O)C(C)(C)C/2CCC(N)=O.[CH2-]C1OC(n2cnc3c(N)ncnc32)C(O)C1O.[Co] (stereo partly specified) | -0.704% [at 28.7 µM] (inactive) | 
15 | O=C1OC(CO)C(O)C(O)C1O (stereo unspecified) | 5.95% [at 28.7 µM] (inactive) | 
16 | CNC1C(OC2C(O[C@@H]3C(O)C(O)[C@@H](N=C(N)N)C(O)C3N=C(N)N)OC(C)[C@@]2(O)CO)OC(CO)C(O)C1O (stereo partly specified) | 5.31% [at 28.7 µM] (inactive) | 
17 | COc1cc(C2c3cc4c(cc3C(O[C@@H]3OC5COC(c6cccs6)OC5C(O)C3O)C3COC(=O)C23)OCO4)cc(OC)c1O (stereo partly specified) |  | 2.24 µM (active)
18 | Nc1nc2ncc(CNc3ccc(C(=O)NC(CCC(=O)O)C(=O)O)cc3)nc2c(=O)[nH]1 (stereo unspecified) | 7.63% [at 28.7 µM] (inactive) | 

test system: ATS95; assay: as above; conditions: P. falciparum in erythrocytes, SYBR Green DNA, 72 h; series mostly up to 12.8 µM; activity, negative = inhibition: at the top concentration
In short: as §1

Row | SMILES | activity, negative = inhibition | Potency
19 | CN(C)CCCOC1C(C(O)CO)OC2OC(C)(C)O[C@@H]21 (stereo partly specified) | 5.91% [at 28.7 µM] (inactive) | 
20 | CCC(C)C(=O)OC1CCC=C2C=CC(C)C(CCC3CC(O)CC(=O)O3)[C@@H]21 (stereo partly specified) | -6.4% [at 28.7 µM] (inactive) | 
21 | CC(=O)OC1CCC2C3CCc4cc(O)ccc4C3CCC12C (stereo unspecified) | 0.287% [at 28.7 µM] (inactive) | 
22 | CC[C@@]12CCCN3CCc4c(n(c5ccccc45)[C@](O)(C(=O)OC)C1)C32 (stereo partly specified) | -9.95% [at 28.7 µM] (inactive) | 
23 | NC(C(=O)O)[C@@H]1CC(Cl)=NO1 (stereo partly specified) |  | 1 µM (active)
24 | CN1CC(=O)N=C1N | 4.85% [at 28.7 µM] (inactive) | 
25 | OCC1OC([S-])[C@H](O)C(O)C1O.[Au+] (stereo partly specified) | 0.0662% [at 28.7 µM] (inactive) | 
26 | CC(C)C1CCC(C(=O)NC(Cc2ccccc2)C(=O)O)CC1 (stereo unspecified) | -28.5% [at 28.7 µM] (inactive) | 
27 | CCC(CCC(C)C1CCC2C3CC=C4CC(O)CC[C@@]4(C)C3CC[C@@]12C)C(C)C (stereo partly specified) | 5.58% [at 28.7 µM] (inactive) | 
28 | C[C@]12CCC(=O)C=C1CCC1C2C(=O)C[C@]2(C)C1CC[C@]2(O)C(=O)CO (stereo partly specified) | 4.53% [at 28.7 µM] (inactive) | 
29 | OCC1O[C@H](OC2C(CO)O[C@@](O)(CO)C2O)C(O)C(O)C1O (stereo partly specified) | -0.845% [at 28.7 µM] (inactive) | 
30 | CC1(C)OC2CO[C@]3(COS(N)(=O)=O)OC(C)(C)OC3C2O1 (stereo partly specified) | 5.85% [at 28.7 µM] (inactive) | 
31 | CC1(C)OC2CC(=O)OC[C@@]23C1CC(=O)[C@]1(C)C3CC[C@@]2(C)C(c3ccoc3)OC(=O)C3O[C@@]321 (stereo partly specified) | 0.129% [at 28.7 µM] (inactive) | 
32 | CCOC(=O)C1=CC(OC(CC)CC)C(NC(C)=O)C(N)C1 (stereo unspecified) | 2.03% [at 28.7 µM] (inactive) | 
33 | COC1C=CO[C@@]2(C)Oc3c(C)c(O)c4c(O)c(c5c(nc6cc(C)ccn65)c4c3C2=O)NC(=O)/C(C)=C\C=CC(C)C(O)[C@@H](C)C(O)C(C)[C@@H](OC(C)=O)C1C (stereo partly specified) |  | 10 µM (active)
34 | COC(=O)C(Cc1ccccc1)NC(=O)C(N)CC(=O)O (stereo not drawn) (H-Asp-Phe-OMe; configuration not given here) | 0.532% [at 28.7 µM] (inactive) | 
35 | C[C@]12C=CC(=O)C=C1CCC1C2C(O)C[C@]2(C)C1CC[C@]2(O)C(=O)CO (stereo partly specified) | 3.81% [at 28.7 µM] (inactive) | 

Row | SMILES | activity, negative = inhibition | Potency
36 | CC1(C)S[C@H]2C(NC(=O)[C@@H](N)c3ccc(O)cc3)C(=O)N2[C@@H]1C(=O)O (stereo partly specified) | -1.21% [at 28.7 µM] (inactive) | 
37 | CC(C)=CCC[C@](C)(O)C1CC=C(C)CC1 (stereo partly specified) | -13.4% [at 28.7 µM] (inactive) | 
38 | CO[C@]12C(COC(N)=O)C3=C(C(=O)C(C)=C(N)C3=O)N1CC1NC12 (stereo partly specified) |  | 1 µM (active)
39 | C[C@]1(c2ccccc2)OC(C(=O)O)=CC1=O | 3.69% [at 28.7 µM] (inactive) | 
40 | CC(=O)N[C@H](CC(C)C)C(=O)O | -1.73% [at 28.7 µM] (inactive) | 
41 | COc1ccc2cc(C(C)CO)ccc2c1 (stereo unspecified) | 8.52% [at 28.7 µM] (inactive) | 
42 | COC1C=CO[C@@]2(C)Oc3c(C)c(O)c4c(O)c(c(C=NN5CCN(C)CC5)c(O)c4c3C2=O)NC(=O)/C(C)=C\C=CC(C)C(O)[C@@H](C)C(O)C(C)[C@H](OC(C)=O)C1C (stereo partly specified) |  | 2.51 µM (active)
43 | CC1CCC(C(C)C)C(=O)C1 (stereo unspecified) | -6.37% [at 28.7 µM] (inactive) | 
44 | CNC1CC(N)[C@H](O)[C@@H](O[C@@H]2OC(CO)C3OC4(OC(C(N)CO)C(O)C(O)C4O)O[C@@H]3[C@H]2O)C1O (stereo partly specified) | -2.12% [at 28.7 µM] (inactive) | 
45 | CCCC(=O)O[C@]1(C(=O)CO)CCC2[C@@H]3CCC4=CC(=O)CC[C@]4(C)C3C(O)C[C@]21C (stereo partly specified) | 12.6% [at 28.7 µM] (inactive) | 
46 | CC(=O)[C@]1(O)CCC2C3C=C(Cl)C4=CC(=O)C5CC5[C@@]4(C)C3CC[C@]21C (stereo partly specified) | 0.439% [at 28.7 µM] (inactive) | 
47 | CC(=O)N[C@@H]1C(O)OC(CO)C(O)C1O (stereo partly specified) | -4.18% [at 28.7 µM] (inactive) | 
48 | C/C1=C2N=C(/C=C3N=C(/C(C)=C4\[N-]C(C)(C5N=C1C(C)(CCC(=O)NCC(C)OP(=O)([O-])O[C@H]1C(O)C(n6cnc7cc(C)c(C)cc76)O[C@@H]1CO)C5CC(N)=O)C(C)(CC(N)=O)C4CCC(N)=O)C(C)(CC(N)=O)C\3CCC(N)=O)C(C)(C)C/2CCC(N)=O.[CH2-]C1OC(n2cnc3c(N)ncnc32)C(O)C1O.[Co] (stereo partly specified) | -6% [at 28.7 µM] (inactive) | 
49 | O=C1OC(CO)C(O)C(O)C1O (stereo unspecified) | 6.47% [at 28.7 µM] (inactive) | 
50 | CNC1C(OC2C(O[C@@H]3C(O)C(O)[C@@H](N=C(N)N)C(O)C3N=C(N)N)OC(C)[C@@]2(O)CO)OC(CO)C(O)C1O (stereo partly specified) | 2.77% [at 28.7 µM] (inactive) | 
51 | COc1cc(C2c3cc4c(cc3C(O[C@@H]3OC5COC(c6cccs6)OC5C(O)C3O)C3COC(=O)C23)OCO4)cc(OC)c1O (stereo partly specified) |  | 2.51 µM (active)
